Potency, activity change, negative = cytotoxicity and activity change, negative = inhibition data for 17 compounds are collected here from PubChem BioAssay (NCATS).

Results filed as inconclusive are left out. A number with no mark means an inactive call. Active and inactive are the calls of the source. The call rests on the fitted dose curve; in most records, active means well fitted curve in the direction sought with a large enough effect; inconclusive means small, poorly fitted or top-dose-only effect, or another doubt; inactive means no such curve, though single readings can be large; an effect the other way counts as inactive or inconclusive.

One assay has as its system CAOV3. Description: Primary qHTS to identify gynecologic anti-cancer compounds using libraries of approved drugs and bioactive compounds (AID 1345084). Further: nearly all actives have a fitted effect of over 55% in size. The following applies: Gynecologic cancer cell panel viability, ATPlite luminescence, 48 h; series mostly up to 57.5 µM. In outline:
(§1)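 Cytotoxicity screen measuring ATP content by luciferase luminescence. Each compound is applied at five concentrations for 48 h at 37 C with 5% CO2.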

The next assay concerns CASKI. The description is as above. The following applies: Gynecologic cancer cell panel viability, ATPlite luminescence, 48 h; series mostly up to 57.5 µM. In outline:
as §1
For orientation: In ATP-based viability assays light output follows the ATP content of the culture.

A further assay concerns Es-2. The description is as above. The settings on record: Gynecologic cancer cell panel viability, ATPlite luminescence, 48 h; series mostly up to 57.5 µM. The method in brief: as §1
A further assay deals with HeLa. The assay is described as above. The settings on record: Gynecologic cancer cell panel viability, ATPlite luminescence, 48 h; series mostly up to 57.5 µM. The method in brief:
as §1

A further assay deals with Hek293T. Described as above. The following applies: Gynecologic cancer cell panel viability, ATPlite luminescence, 48 h, control line for the selectivity index; series mostly up to 57.5 µM. The method in brief: as §1
In the next assay the test system is OV90. Described as above. The settings on record: Gynecologic cancer cell panel viability, ATPlite luminescence, 48 h; series mostly up to 57.5 µM. In outline: as §1
The subject of the next assay is Tov-21-G. Described as above. The settings on record: Gynecologic cancer cell panel viability, ATPlite luminescence, 48 h; series mostly up to 57.5 µM. In outline: as §1
The test system of a further assay is Tov112D. The description is as above. The settings on record: Gynecologic cancer cell panel viability, ATPlite luminescence, 48 h; series mostly up to 57.5 µM. The method in brief:
as §1

The test system of a further assay is JEG-3. The description is as above. The following applies: Gynecologic cancer cell panel viability, ATPlite luminescence, 48 h; series mostly up to 57.5 µM. The method in brief:
as §1

Another assay deals with PA-1. The description is as above. The settings on record: Gynecologic cancer cell panel viability, ATPlite luminescence, 48 h; series mostly up to 57.5 µM. In outline: as §1
The test system of a further assay is SKOV3. The description is as above. The settings on record: Gynecologic cancer cell panel viability, ATPlite luminescence, 48 h; series mostly up to 57.5 µM. The method in brief: as §1
A further assay relates to C33A. Described as above. The settings on record: Gynecologic cancer cell panel viability, ATPlite luminescence, 48 h; series mostly up to 57.5 µM. The method in brief:
as §1

A short description of assay [1]: qHTS assay to identify inhibitors of the type 1 interferon - major histocompatibility complex class I in skeletal muscle: Counter screen cell viability and HiBit confirmation (AID 1347412). Further: nearly all actives have a fitted effect of over 60% in size. The settings on record: iHSKM muscle cells + IFN-b, HiBiT or CellTiter-Glo, 24 h. The method in brief: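 Human myoblast knock-in line, 4.0 ng/ml IFN-beta stimulation, 24 h compound treatment. Endpoints: HiBiT lytic luminescence (HLA-B level) and CellTiter Glo (ATP). Dosing 12 concentrations, 3-fold steps, 46 uM highest final.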
On the % scale 0 is the no-effect control and ±100 the full control effect; potency means the concentration at half of the fitted maximal effect.

`Cc1ccc(C(=O)Nc2noc3ccccc23)cc1`: the Potency was 15.8 µM (active) in the assay on CAOV3; 22400 nM (active) in the assay on CASKI; 15.8 µM (active) in the assay on Es-2; 22.4 µM (active) in the assay with HeLa; 15.8 µM (active) with Hek293T; 11.2 µM (active) with OV90. The Potency in the assay with Tov-21-G and in the assay with Tov112D was 28.2 µM (active) each time.
As to `O=C(O)c1cc2cccc([N+](=O)[O-])c2[nH]1`, the Potency entry in the assay on CAOV3, in the assay with CASKI, with Es-2, in the assay on HeLa, in the assay with Hek293T and in the assay on JEG-3 was “inactive” in each case. In addition, the Potency result in the assay with OV90, with PA-1, with SKOV3 and with Tov-21-G was “inactive” in each case.
Consider `COc1ccc(F)cc1-c1cc(NC(=O)[C@@H]2CCCNC2)ncc1Cl`, for which the Potency result with CAOV3 and with JEG-3 was “inactive” in each case. Moreover, the Potency is 891 nM (active) in the assay with CASKI; 0.794 µM (active) in the assay with Es-2; 0.708 µM (active) with HeLa; 0.398 µM (active) with Hek293T; 355 nM (active) with PA-1; 0.708 µM (active) with Tov112D.
As to `Cc1ccccc1C#Cc1ccc(CCC(=O)O)cc1`, the Potency result in the assay on C33A was “inactive”. The Potency in the assay on Tov-21-G is 17.8 µM (active).
Consider `CC1=C(C(=O)OCc2ccccc2)C(c2ccc(-c3ccccc3)cc2)NC(=O)N1CCCCCC(=O)O` (stereo not given), for which the Potency entry in the assay with CAOV3, with CASKI, in the assay on Es-2, in the assay with HeLa, with Hek293T and with JEG-3 was “inactive” each time. Further, the Potency entry with OV90, with PA-1, in the assay with SKOV3, in the assay on Tov-21-G and with Tov112D was “inactive” each time.
`C[C@@H]1O[C@@H](O[C@H]2[C@H](O[C@H]3[C@H](O[C@H]4CC[C@@]5(C)C(CC[C@]6(C)C5CC=C5[C@@H]7CC(C)(C)CC[C@]7(C(=O)O[C@@H]7O[C@H](CO)[C@@H](O[C@@H]8O[C@@H](C)[C@H](O)[C@@H](O)[C@H]8O)[C@H](O)[C@H]7O)CC[C@]56C)C4(C)C)OC[C@H](O)[C@@H]3O)O[C@H](CO)[C@@H](O)[C@@H]2O)[C@H](O)[C@H](O)[C@H]1O` (stereo not given in full): the activity change, negative = cytotoxicity with C33A is -22.7% [at 6.55 µM]; with Es-2, -47.2% [at 6.55 µM]; in the assay with OV90, -0.139% [at 6.55 µM].
For `CCC1C(=O)OC23C=C[C@@H]4C(C(=O)O)=CO[C@H](O[C@@H]12)[C@@H]43` (stereo not given in full), the Potency entry with CAOV3, with CASKI, with Es-2, with HeLa, in the assay on Hek293T and in the assay on JEG-3 was “inactive” in each case. Further, the Potency entry in the assay on OV90, with PA-1 and with SKOV3 was “inactive” throughout.
On to `COc1ncc(Nc2ncc([C@@H](C)N3CCN(S(C)(=O)=O)CC3)cc2-c2nc(C)nc(N)n2)cc1F`, for which the Potency result in the assay on CAOV3, in the assay with Es-2, in the assay on HeLa, in the assay on OV90, with PA-1 and in the assay with Tov112D was “inactive” in each case. For the same compound, the results for the Potency in the assay on CASKI, with Hek293T and in the assay on SKOV3 were 398 nM (active), 1.26 µM (active) and 0.398 µM (active), respectively.
As to `Cc1onc(C(=O)N2CCN(C(c3ccc(Cl)cc3)c3ccc(Cl)cc3)CC2)c1[N+](=O)[O-]`, the Potency in the assay with CAOV3 is 2.24 µM (active); in the assay with Es-2, 1 µM (active); in the assay with PA-1 it was 8910 nM (active); with SKOV3, 7.94 µM (active); with Tov-21-G, 1.12 µM (active); in the assay with Tov112D, 7.94 µM (active). Besides, the Potency entry with CASKI, in the assay on HeLa, in the assay with Hek293T and with OV90 was “inactive” in each case.
Regarding `CC(=O)NCC(=O)N1C2CCC1c1cc(Nc3ncc(C(F)(F)F)c(NC4CCC4)n3)ccc12` (stereo not given), the Potency entry in the assay on C33A and with JEG-3 was “inactive” in each case. In addition, the Potency was 14.1 µM (active) in the assay with Es-2, 3.98 µM (active) with Hek293T and 8.91 µM (active) with Tov-21-G.
Regarding `CC(=O)OC1C(=O)C2(C)C(O)CC3OCC3(OC(C)=O)C2C(OC(=O)c2ccccc2)C2(O)CC(OC(=O)C(O)C(NC(=O)c3ccccc3)c3ccccc3)C(C)=C1C2(C)C` (stereo not given), the Potency entry in the assay with C33A, with Hek293T, with OV90 and with Tov112D was “inactive” in each case. In addition, the Potency in the assay on Es-2 is 0.316 µM (active).
For the compound `Nc1ccc(/C=C/C(=O)NCc2cc3cc(-c4ccc(C(=O)N5CCC(F)(F)CC5)cc4)cc(-c4ccc(F)cc4)c3o2)cn1`, the Potency was 7.08 µM (active) in the assay with C33A; 4.47 µM (active) in the assay with HeLa; 3.98 µM (active) in the assay on Hek293T; 1.58 µM (active) in the assay on JEG-3; 3.55 µM (active) in the assay on OV90; 1410 nM (active) in the assay with PA-1. The Potency in the assay on SKOV3 is 1.78 µM (active); in the assay on Tov-21-G, 3.16 µM (active).
For the compound `O=S(=O)(c1ccccc1)c1cnc2c(N3CCNCC3)cccc2c1`, the Potency entry with CAOV3, in the assay on CASKI, in the assay on Es-2, with HeLa, in the assay on Hek293T and with PA-1 was “inactive” each time. In the assay with Tov-21-G, the Potency result is “inactive”.
On to `CC(C)c1c2cc(-c3ccnc(NC4CCC(NC5CCOCC5)CC4)n3)ccc2nn1C` (stereo not given), for which the Potency entry in the assay on CAOV3 and with JEG-3 was “inactive” throughout. The Potency with CASKI is 631 nM (active); in the assay with Es-2 it was 0.316 µM (active); with HeLa it was 0.708 µM (active); in the assay with PA-1, 355 nM (active); in the assay with Tov112D it was 0.398 µM (active); in [1] (HiBiT), 0.249 µM (active). Besides, the activity change, negative = inhibition in [1] (Viability, at 45.9 µM (top of the series)) was -6.54%.
Take `CC1(C)CC[C@]23CO[C@@]4(CCC5[C@@]6(C)CC[C@H](O[C@@H]7OC[C@H](O[C@@H]8O[C@H](CO)[C@@H](O)[C@H](O)[C@H]8O)[C@H](O)[C@H]7O[C@@H]7O[C@H](CO)[C@@H](O[C@@H]8O[C@H](CO)[C@@H](O)[C@H](O)[C@H]8O)[C@H](O)[C@H]7O)[C@@](C)(CO)C6CC[C@@]5(C)[C@]4(C)C[C@H]2OC2OCC(O)C(O)C2O)C3C1` (stereo not given in full): the activity change, negative = cytotoxicity in the assay on C33A was -28.5% [at 6.55 µM]; with HeLa, -27.3% [at 6.55 µM].
`CN1CCN(c2ccc(C(=O)Nc3n[nH]c4ccc(Cc5cc(F)cc(F)c5)cc34)c(NC3CCOCC3)c2)CC1`: the Potency entry in the assay with C33A, with Es-2, with Hek293T, with JEG-3, in the assay on Tov-21-G and with Tov112D was “inactive” in each case. Besides, the Potency in [1] (HiBiT) is 17.6 µM (active); in assay [1] (Viability), 27.9 µM (active).
For the compound `CN1CCC(Nc2nc(Nc3ccc(Oc4ccccc4)cc3)c3c(=O)[nH]cc(Br)c3n2)CC1`, the Potency result in the assay with C33A, in the assay on Hek293T, in the assay on JEG-3, with OV90, with Tov-21-G and in the assay with Tov112D was “inactive” in each case.
